Experimental data taken from the supplement of paper PMC3334620.
In all, about 33,000 sequences were measured (“E-score (-0.5 to 0.5)”: median about -0.012, highest 2% from about 0.27 on). The sample as a whole holds a higher share of the highest values than the screen did.

Each sequence was assayed against T1, Vhr1 (UniProt P40522) (assay: PBM E-score (8-mer binding enrichment) (E-score (-0.5 to 0.5)); higher = stronger / more preferred TF binding). Conditions: protein concentration: 200 nM; construct: GST-full length.
T1 sequence: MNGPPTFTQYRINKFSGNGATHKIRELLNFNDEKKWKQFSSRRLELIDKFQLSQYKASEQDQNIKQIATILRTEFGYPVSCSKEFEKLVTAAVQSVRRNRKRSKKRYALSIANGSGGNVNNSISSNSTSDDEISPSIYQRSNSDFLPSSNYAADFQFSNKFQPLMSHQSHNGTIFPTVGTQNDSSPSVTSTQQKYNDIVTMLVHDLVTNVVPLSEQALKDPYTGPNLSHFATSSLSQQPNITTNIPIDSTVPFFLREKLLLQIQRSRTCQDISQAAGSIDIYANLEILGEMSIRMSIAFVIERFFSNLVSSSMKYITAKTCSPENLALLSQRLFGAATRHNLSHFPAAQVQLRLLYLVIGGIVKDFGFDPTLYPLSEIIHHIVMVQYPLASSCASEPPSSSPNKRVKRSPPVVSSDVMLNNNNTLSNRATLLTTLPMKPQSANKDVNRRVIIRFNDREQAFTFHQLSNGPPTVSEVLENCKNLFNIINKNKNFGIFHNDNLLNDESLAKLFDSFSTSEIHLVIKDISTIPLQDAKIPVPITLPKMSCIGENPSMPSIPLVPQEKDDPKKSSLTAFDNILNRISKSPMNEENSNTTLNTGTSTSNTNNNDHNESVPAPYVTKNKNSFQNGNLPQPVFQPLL
Outline: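 For each ungapped eight-base word taken together with its reverse complement, the Universal PBM Analysis Suite assigned an E-score. Binding data came from GST-tagged yeast transcription factors, applied at about 100-200 nM, on universal all-10-mer Agilent arrays made double-stranded by primer extension. Fluorescent anti-GST marked bound protein, and scans were normalised with masliner.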
In the case of CGAGACTC, the “PBM E-score” value was 0.309. ATTGAGAA was tested, and the “PBM E-score” value was 0.113. With AGTGAGTA the “PBM E-score” value was 0.192. In the case of GATGATTA, the “PBM E-score” value was 0.337. With ACTACAAT the “PBM E-score” value was 0.277. In the case of ACTAAACG, the “PBM E-score” value was -0.0382. CCCACCCC was tested, and the “PBM E-score” value was 0.389. ACGACGCC was tested, and the “PBM E-score” value was -0.036. In the case of AGAACTTC, the “PBM E-score” value was -0.182. In the case of GGGATTCA, the “PBM E-score” value was 0.134. With CGCTTGTC the “PBM E-score” value was -0.0745. With GAGTCAAC the “PBM E-score” value was 0.403. In the case of GTTTCCTA, the “PBM E-score” value was -0.206. ACAGTCAG was tested, and the “PBM E-score” value was 0.228. With GCAATGAC the “PBM E-score” value was 0.103. In the case of AACGAGTC, the “PBM E-score” value was 0.278. AGACTCCG was tested, and the “PBM E-score” value was 0.225. With CATGAGTA the “PBM E-score” value was 0.225. For ACTGGGGA, the “PBM E-score” value was -0.0871. In the case of ACTCATGG, the “PBM E-score” value was 0.317. In the case of GTTCACTA, the “PBM E-score” value was -0.133. With GCTTAGAA the “PBM E-score” value was -0.117. CGAGCTCG was tested, and the “PBM E-score” value was 0.307. In the case of ATGTAGTA, the “PBM E-score” value was 0.0473. In the case of GCACCGAC, the “PBM E-score” value was 0.0173. In the case of ACGATTCA, the “PBM E-score” value was 0.112. With CATTAGGA the “PBM E-score” value was -0.0276. For GCTCATCC, the “PBM E-score” value was 0.0555. ATAATATG was tested, and the “PBM E-score” value was 0.206. ACGGAGTC was tested, and the “PBM E-score” value was 0.408. With ATTAGTGG the “PBM E-score” value was 0.141. In the case of GTTCTTGA, the “PBM E-score” value was -0.0686. GCGACCCC was tested, and the “PBM E-score” value was 0.0605. AGTAGTAG was tested, and the “PBM E-score” value was 0.0116. AGTTAGTC was tested, and the “PBM E-score” value was 0.291. In the case of ACAGTTCC, the “PBM E-score” value was -0.00019. GCGGTAGC was tested, and the “PBM E-score” value was 0.0852. CATCATCA was tested, and the “PBM E-score” value was -0.0217. In the case of GCACCCCA, the “PBM E-score” value was 0.151. ATGATATG was tested, and the “PBM E-score” value was 0.315. For ATACCCAC, the “PBM E-score” value was 0.176. With AAGCTCCA the “PBM E-score” value was 0.111. CAGTACCG was tested, and the “PBM E-score” value was 0.0537. In the case of CGTCTCCA, the “PBM E-score” value was 0.149. In the case of GAGCACTA, the “PBM E-score” value was 0.0167. For AGGAGTAA, the “PBM E-score” value was 0.0927. For GGCGACTA, the “PBM E-score” value was 0.212. TCCTGACA was tested, and the “PBM E-score” value was 0.107. For ACGAAGCA, the “PBM E-score” value was 0.00046. For GTGTGCGA, the “PBM E-score” value was 0.0262. For GGGAGTTA, the “PBM E-score” value was -0.144. For CATTTGAA, the “PBM E-score” value was -0.0815. AGTCACAA was tested, and the “PBM E-score” value was 0.391. With ATGAAACC the “PBM E-score” value was 0.137. For CGAGACTA, the “PBM E-score” value was 0.202. AGGTCATG was tested, and the “PBM E-score” value was 0.136. With CTAAACAG the “PBM E-score” value was -0.00454. With ACACGACC the “PBM E-score” value was 0.109. For AGTCATAT, the “PBM E-score” value was 0.421. For CTTTAGAA, the “PBM E-score” value was -0.238. In the case of TAATCATA, the “PBM E-score” value was 0.314. In the case of CTTGAGTA, the “PBM E-score” value was 0.0408. For CCGGCTCA, the “PBM E-score” value was 0.0508. In the case of CCGAGTAG, the “PBM E-score” value was 0.1. AACCTCAG was tested, and the “PBM E-score” value was -0.103. CCTCACAA was tested, and the “PBM E-score” value was 0.115. ACTCGCCG was tested, and the “PBM E-score” value was 0.306. With GAGTAACA the “PBM E-score” value was 0.286. With ACCATGAC the “PBM E-score” value was 0.307. ACTAGACG was tested, and the “PBM E-score” value was -0.048. With CTGGAGAC the “PBM E-score” value was 0.0265. In the case of CTCTCCAG, the “PBM E-score” value was -0.232. ACTGAGCT was tested, and the “PBM E-score” value was -0.0929. CAAGGCAC was tested, and the “PBM E-score” value was -0.0306. In the case of CGAGAGCG, the “PBM E-score” value was -0.118. For AAGATCAG, the “PBM E-score” value was 0.0101. CGTCAGGC was tested, and the “PBM E-score” value was -0.213. CCTATCTA was tested, and the “PBM E-score” value was -0.245. In the case of AGGAGTCA, the “PBM E-score” value was 0.479. In the case of ACTCCCAA, the “PBM E-score” value was 0.112. For AGACTCCT, the “PBM E-score” value was 0.186. With GCAGTCTA the “PBM E-score” value was -0.0301. With ACACTGCC the “PBM E-score” value was 0.281. With ACATGCCA the “PBM E-score” value was 0.0538. AACCATGA was tested, and the “PBM E-score” value was 0.351. GACCCACA was tested, and the “PBM E-score” value was 0.284. With GGACTCCA the “PBM E-score” value was 0.13. For TGATTCAA, the “PBM E-score” value was 0.326. CAGTACTC was tested, and the “PBM E-score” value was 0.117. GCAATTCC was tested, and the “PBM E-score” value was -0.163. CTTTATCA was tested, and the “PBM E-score” value was -0.157. In the case of ACTGCAGA, the “PBM E-score” value was -0.0788. With CAGTCACG the “PBM E-score” value was 0.365. GGAATTCC was tested, and the “PBM E-score” value was -0.279. For AACCCACT, the “PBM E-score” value was 0.246. With CCTGAGTC the “PBM E-score” value was 0.461. With AGTCAGCA the “PBM E-score” value was 0.346. In the case of ACGAATCA, the “PBM E-score” value was 0.336. For CGTGCTAA, the “PBM E-score” value was -0.201. With AATTCGCG the “PBM E-score” value was -0.02. With ACATGTGG the “PBM E-score” value was 0.278. AAATCACC was tested, and the “PBM E-score” value was 0.312. For AGTCCACT, the “PBM E-score” value was -0.158. With ATCATGGC the “PBM E-score” value was 0.143. ACACAGCG was tested, and the “PBM E-score” value was 0.312. In the case of AGCTGCCT, the “PBM E-score” value was -0.219. For AGTCGCTC, the “PBM E-score” value was 0.237. In the case of CACCGCCA, the “PBM E-score” value was 0.242. With ATGGGTGA the “PBM E-score” value was 0.322. In the case of CCAATACG, the “PBM E-score” value was -0.209. For CAAGCTCG, the “PBM E-score” value was 0.0842. CAGATAAG was tested, and the “PBM E-score” value was -0.0755. GAAAATTC was tested, and the “PBM E-score” value was -0.274. AATCCTAC was tested, and the “PBM E-score” value was -0.159. In the case of AGTCGCCG, the “PBM E-score” value was 0.246. With ACCCTACC the “PBM E-score” value was 0.00399. In the case of AGGTAATC, the “PBM E-score” value was 0.104. In the case of ATATCTTC, the “PBM E-score” value was 0.11. For AGTCAACT, the “PBM E-score” value was 0.144. For CTAAAACA, the “PBM E-score” value was -0.0504. With AATTGGCT the “PBM E-score” value was -0.0912. CTTGCCCA was tested, and the “PBM E-score” value was -0.177. GCAGATTA was tested, and the “PBM E-score” value was 0.0608. AGTCGGTG was tested, and the “PBM E-score” value was 0.246. CCCCACCA was tested, and the “PBM E-score” value was 0.0983. In the case of GGGACTCA, the “PBM E-score” value was 0.261.
